Source: PubChem (several laboratories)
Sampled rows, rich in hits. Any-hit rate of the full collection: about 5.2%.
SKN-1 block = blocks SKN-1 activity in C. elegans | C. elegans VP596 Pgst-4::GFP/RFP ratio, acrylamide-induced, 24 h | inhibition, % at 21.8 µM | 360,000 tested, 0.49% active;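 active means interference check ratio from 0.5 to 1.5 plus GFP to RFP signal ratio inhibition reaching or exceeding a fixed threshold, cut at about 30% in these data, passing the limit was not always enough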
esBAF inh = SWI/SNF esBAF complex inhibition. mouse ES cells, Bmi1-luciferase knock-in reporter, 24 h; 100% = twice the neutral-well signal. reporter increase, % at 12.5 µM. 350,000 tested, 2% active. AID 602393; in the data active means activation above about 40%;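 further: 0% = median of the plate's neutral control wells and 100% = double that signal; a rise in the Bmi1 reporter signal indicates esBAF inhibition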
NadD block = inhibitors of Staphylococcus aureus NadD | inhibition, % at 20 µM | AID 602399 | 360,000 tested, 0.78% active | purified NadD enzyme, colorimetric absorbance read-out; in the data active means inhibition above about 26%
Vif imaging = HIV Vif inhibition. HEK293T cells, Vif self-association by quenched fluorescence, imaging, 24 h. inhibition, % at 7.49 µM. 340,000 tested, 0.35% active; in the data active means inhibition above about 50%, passing the limit was not always enough
SMARCA2 activ = increases SMARCA2 function in MMTV reporter cells. MG213 cells, MMTV-luciferase reporter, dexamethasone, overnight. activation, % at 9.1 µM. 370,000 tested, 1% active; in the data active means activation above about 7.8%;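 further: 0% = vehicle wells and 100% = reference activator wells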
GRIN3A LBD mod = modulators (binders) of human NR3A ligand-binding domain; NR3A LBD differential scanning fluorimetry, Tm shift; 0% = protein alone, 100% = glycine-bound protein; Tm shift relative to glycine control, % at 25 µM; 340,000 tested, 2.5% active;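 active means melting temperature shift of at least 10% of the positive control shift, at one fixed dose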
* = called active by the depositor; / = no result given.

SMILES | SKN-1 block | esBAF inh | NadD block | Vif imaging | SMARCA2 activ | GRIN3A LBD mod
COc1ccc(NC(=O)CCC(=O)c2cccs2)cc1Cl | 10.9 | 5.6 | -0.3 | 8.2 | 2.9 | -0.4
COc1cccc(-c2cc(C(F)(F)F)nc(-n3cc(C)cn3)n2)c1 | -0.6 | 1.5 | -11.8 | 88.8* | 0.1 | 0.9
COc1ccc(N2CCN(C(=O)c3ccc4nc(N5CCCCC5)sc4c3)CC2)cc1 | 13.2 | 62.5* | 3.7 | -0.3 | 3.0 | -1.8
O=C(NNc1nc(-c2ccccc2)c2cc(Br)ccc2n1)c1ccc(S(=O)(=O)N2CCOCC2)cc1 | 3.6 | / | 24.1 | -6.3 | -2.4 | -7.1
CCOC(=O)c1ccc(Nc2c(CC)c(C)nc3ncnn23)cc1 | -4.0 | 8.6 | -3.4 | -6.7 | 1.5 | 0.6
COc1cccc(-c2ccc3n(c2=O)C[C@H]2[C@H](CO)[C@@H](C(=O)NCC4CC4)N(C(C)=O)[C@@H]32)c1 | / | 3.1 | / | / | / | /
CCCCN(CC)C(=O)c1cc2cc3ccc(Cl)cc3nc2o1 | 14.9 | / | -8.5 | 6.4 | 1.6 | 19.3*
Cc1ccc(S(=O)(=O)NCC2CCC(C(=O)NCc3ccc4c(c3)OCO4)CC2)cc1 (stereo not given) | -6.3 | 5.9 | -1.1 | / | -3.8 | 15.3*
Cc1cc(C)cc(OCC(=O)Nc2ccc(CN3CCCCC3)cc2)c1 | -5.4 | / | -15.2 | -2.8 | -4.5 | 0.1
CCc1sc(C(=O)Nc2ccc3c(c2)OCO3)cc1C | -15.2 | 51.2* | 8.4 | -3.8 | 1.5 | -2.4
CCCc1ccc(OC(=O)c2ccc(O)cc2Cl)cc1 | -0.1 | 26.0 | -4.1 | -10.0 | 1.8 | 16.2*
O=C(NCC[C@@H]1CC[C@@H](NS(=O)(=O)c2ccccc2F)[C@@H](CO)O1)c1ccc(F)cc1 | / | -2.7 | / | / | / | /
CS(=O)(=O)NC1c2cccc3cccc(c23)C1Sc1nncn1/N=C/c1ccco1 (stereo not given) | 15.3 | -4.4 | 2.5 | 17.6 | -1.3 | 20.1*
c1ccc(C[n+]2cccc3c4ccccc4ccc32)cc1 | 8.4 | -36.6 | 3.8 | 52.5* | -1.1 | -1.9
C/C(=N/NC(=O)CNC(=O)c1cccs1)c1ccc(Cl)cc1 | -4.6 | -2.8 | -3.7 | 0.8 | -3.9 | 20.8*
Cc1c(O)ccc(C(=O)COc2ccccc2F)c1O | -78.0 | 39.7 | 0.2 | 6.4 | 0.4 | 35.3*
CN(C)CC(=O)N[C@H]1CC[C@H](CC(=O)NCc2ccc(Cl)cc2)O[C@@H]1CO | / | 5.8 | / | / | / | /
CC(=O)N[C@H]1CC[C@@H](CCNC(=O)C2CCC2)O[C@H]1CO | / | 5.3 | / | / | / | /
Cc1cc(C)n2c(SCC(O)=C(C#N)c3nc4ccccc4[nH]3)nnc2n1 | -11.7 | -8.2 | 25.4 | -3.3 | -1.4 | -2.4
Cc1csc(NC(=O)c2ccc3ccccc3n2)n1 | 10.6 | 3.3 | -5.6 | -3.5 | 7.4 | -0.7
CC(=O)c1ccc(NC(=O)C2(c3ccccc3)CCOCC2)cc1 | 7.7 | 55.4* | -1.2 | 3.4 | 1.3 | 2.5
C[C@H]1CN([C@@H](C)CO)S(=O)(=O)c2ccc(C#CC3CC3)cc2O[C@@H]1CN(C)C | / | 4.5 | / | / | / | /
C[C@@H]1CN([C@H](C)CO)C(=O)c2cc(NC(=O)Nc3ccc(C(F)(F)F)cc3)ccc2O[C@@H]1CN(C)S(=O)(=O)c1ccc(F)cc1 | / | 3.3 | / | / | / | /
COc1ccc(S(=O)(=O)N(C)C[C@H]2OCCCC[C@H](C)Oc3ccc(NC(=O)C4CCCCC4)cc3C(=O)N([C@H](C)CO)C[C@H]2C)cc1 | / | 0.7 | / | / | / | /
Cc1cccc(NC(=O)CCN2CC(C)OC(C)C2)c1 (stereo not given) | 12.7 | -0.8 | 2.5 | 0.0 | 0.7 | -0.1
C[C@H](CO)N1C[C@H](C)[C@H](CN(C)S(=O)(=O)c2cccs2)Oc2c(NC(=O)Nc3ccc(C(F)(F)F)cc3)cccc2C1=O | / | 3.5 | / | / | / | /
O=C(NC1CCC1)[C@@H]1[C@@H](CO)[C@@H]2Cn3c(cccc3=O)[C@@H]2N1CCc1ccccc1 | / | 3.3 | / | / | / | /
Cc1cccc(-c2nnc3sc(-c4ccccc4)nn23)c1 | -15.9 | 41.9* | -2.1 | -6.6 | 0.4 | -0.3
CC(=O)Nc1cccc(-c2nc3ccccc3[nH]2)c1 | -4.1 | 14.6 | -4.3 | -5.2 | -0.5 | -15.5
